Consider 36 molecules from ChEMBL document CHEMBL3433997, “St. Jude Leishmania screening dataset” (2016).

Common to all, as to type: functional
Test [1] concerns the target Solute carrier family 2, facilitated glucose transporter member 1 (Homo sapiens) (UniProt P11166). The test is described as follows: ST_JUDE_LEISH: Cytotoxicity at 2uM final concentration against transgenic Leishmania Mexicana promastigotes LmGLUT1 that are glucose transport deficient and complemented with the human glucose transporter GLUT1. Activity is measured by DNA content using SYBR green in vitro.

Test [2] deals with Hexose transporter 1 (Plasmodium falciparum) (UniProt O97467). The test is described as follows: ST_JUDE_LEISH: Cytotoxicity at 2uM final concentration against transgenic Leishmania Mexicana promastigotes LmPfHT that are glucose transport deficient and complemented with the Plasmodium falciparum hexose transporter. Activity is measured by DNA content using SYBR green in vitro.

Test [3] concerns the target Glucose transporter (Leishmania mexicana) (UniProt O61059). In words: ST_JUDE_LEISH: Cytotoxicity at 2uM final concentration against transgenic Leishmania Mexicana promastigotes LmGT2 that are glucose transport deficient and complemented with the L. Mexicana glucose transporter 2. Activity is measured by DNA content using SYBR green in vitro.

Chain of Solute carrier family 2, facilitated glucose transporter member 1 (Homo sapiens) (P11166 whole entry): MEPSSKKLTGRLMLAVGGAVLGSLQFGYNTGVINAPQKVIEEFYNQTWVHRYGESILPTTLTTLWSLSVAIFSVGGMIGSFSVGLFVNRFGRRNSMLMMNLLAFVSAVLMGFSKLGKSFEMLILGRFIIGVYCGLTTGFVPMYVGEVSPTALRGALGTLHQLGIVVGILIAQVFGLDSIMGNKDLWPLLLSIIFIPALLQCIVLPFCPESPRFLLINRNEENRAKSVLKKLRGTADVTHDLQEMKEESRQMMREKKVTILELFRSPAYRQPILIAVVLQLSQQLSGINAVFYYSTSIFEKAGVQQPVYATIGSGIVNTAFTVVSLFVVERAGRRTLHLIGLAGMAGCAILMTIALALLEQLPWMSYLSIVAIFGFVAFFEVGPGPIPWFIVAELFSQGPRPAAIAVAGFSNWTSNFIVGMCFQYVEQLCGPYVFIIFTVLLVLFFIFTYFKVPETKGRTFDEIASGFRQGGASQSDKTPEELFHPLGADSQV

On to `COc1cc2c(cc1OC)C(C)(C)CN1Cc3c(c(CO)c(OC)c(OC)c3OC)CC21` (stereo not drawn), for which the inhibition in test [1] came out at 4.54%; in test [2] it was 3.72%; in test [3], 4.31%.
The matching figures for `CC(C)NCc1ccc(OCc2cccc(COc3ccc(CNC(C)C)cc3I)c2)c(I)c1`: 112%, 109% and 113%.
`O=C(/C=C/c1ccc(Cl)c(Cl)c1)NCCCCCN1CC[C@H](NC(=O)c2ccc3c(c2)OCO3)C1`: the inhibition in test [1] worked out at 5.7%; in test [2], 5.13%; in test [3], 3.74%.
The like results for `Cc1cccc2nc(-c3ccc(-c4cccc(NC(=O)NCc5ccc(F)cc5)c4)cc3)[nH]c12` were, in that order, 3.38%, 4.77% and 3.65%.
For `O=C(Nc1ccc(C(F)(F)F)cc1)NC1CCN(c2ccnc3cc(Cl)ccc23)C1` (stereo not drawn), the inhibition turned out to be 3.59% in test [1], 3.27% in test [2] and 0.73% in test [3].
Take `O=C(NCCCCN1CCC(c2ccc3c(c2OCCO)CCCC3)CC1)c1sc(-c2ccc(C(F)(F)F)cc2)nc1CO`: the inhibition in test [1] turned out to be 3.31%; in test [2], 2.17%; in test [3], 3.21%.
The like results for `CC(C)CN1C(=O)c2ccc(C(=O)Nc3nccs3)cc2C1=O` were, in that order, 1.07%, 1.52% and 3.65%.
The matching figures for `Cc1cc(C2CCN(CCCCNC(=O)c3ccc(-c4ccc(C#N)cc4)cc3)CC2)c(C)cc1OCCO`: 10%, 12.3% and 9.78%.
The like results for `CC(=O)Nc1nc(C(=O)Nc2cccc(-c3ccc(-c4nc5cccc(C)c5[nH]4)cc3)c2)cs1` were, in that order, 8.06%, 7.51% and 6.75%.
As to `COc1cc(NC(=O)c2sc(-c3ccc(Cl)cc3)cc2NC(=O)CN2CCCC2)ccc1OCCN1CCCC1`, the inhibition came out at 5.97% in test [1], 9.91% in test [2] and 4.39% in test [3].
Regarding `COc1ccc2nccc(N3CCC(O)(CCNCc4ccc5c(n4)NC(=O)CO5)CC3)c2n1`, the inhibition in test [1] stood at 2.27%; in test [2] it was 3.33%; in test [3], 2.81%.
The matching figures for `Cc1ccc2sc(N3CCN(C(=O)c4ccc([N+](=O)[O-])o4)CC3)nc2c1C`: 44.5%, 44.3% and 13.7%.
In the case of `CC(=O)c1ccc(NC(=O)CSc2nc(-c3ccccc3Cl)ns2)cc1`, the inhibition was determined as 2.79% in test [1], 10.3% in test [2] and 9.72% in test [3].
For `C=CC[C@H](C[C@H](O)[C@H](Cc1ccccc1)NC(=O)c1ccc(-n2cccn2)cc1)C(=O)NC1CCCCC1`, the inhibition in test [1] is 9.63%; in test [2], 9.73%; in test [3], 9.59%.
For the molecule `Clc1ccc(CNc2ccnc(NCc3cccnc3N3CCCC3)n2)c(Cl)c1`, the inhibition in test [1] is 12.9%; in test [2], 7.88%; in test [3] it was 3.44%.
In the case of `Fc1ccc2ncc(Cl)c(CCN3CCC(NCc4cc5c(cn4)OCCO5)CC3)c2c1`, the inhibition is 11% in test [1], 11.7% in test [2] and -0.41% in test [3].
The like results for `CCN(CC)CCCn1c(N)c(-c2nc3ccccc3[nH]2)c2nc(C#N)c(C#N)nc21` were, in that order, 7.13%, 6.56% and 4.63%.
The like results for `N=C(Nc1ccccc1)Nc1cccc(Cc2ccc([N+](=O)[O-])cc2)n1` were, in that order, 5.43%, 3.98% and 0.1%.
Take `O=C(Nc1cccc(CN2CCCN(CC3CC3)CC2)c1)c1ccc(-c2ccccc2)cc1`: the results for the inhibition in test [1], in test [2] and in test [3] were 3.62%, 4.69% and -0.4%, respectively.
The matching figures for `C=Cc1ccc(-c2c(C)[nH]c(C)c(Br)c2=O)cc1`: 0.56%, 1.38% and -0.92%.
In the case of `Cc1cc(C)cc(CC(=O)N2CCC(n3c(C)nc4ccc(C)cc43)CC2)c1`, the inhibition came out at 2.35% in test [1], 1.45% in test [2] and 1.51% in test [3].
The like results for `COc1cccc(CNC(=O)[C@H]2CNCCN2C(=O)CCCc2ccccc2)c1` were, in that order, 3.03%, -0.14% and 5.01%.
Consider `O=C(NCc1ccc(F)cc1)Nc1ccc(-c2cccc(-c3nc4cc(F)ccc4[nH]3)c2)cc1`, for which the inhibition in test [1] was 7.44%; in test [2] it was 6.92%; in test [3], -1%.
With `O=C(Nc1ccc(C(=O)N2CCN(CCN3CCN(c4cccc(C(F)(F)F)c4)CC3)CC2)cc1)c1ccc(C(F)(F)F)cc1`, the inhibition in test [1] turned out to be 2.54%; in test [2], 2.63%; in test [3], 1.69%.
As to `O=C(Nc1ccc2c(c1)CCN(C1CCC1)CC2)c1cn(-c2ccccc2)nc1-c1ccccc1`, the inhibition in test [1] stood at 5.38%; in test [2], 3.65%; in test [3] it was 0.52%.
On to `COc1ccc(CNc2nccc3ccc(-c4ccc(N)nc4)cc23)cc1`, for which the inhibition was -2.02% in test [1], -0.06% in test [2] and -0.73% in test [3].
The matching figures for `CC(C)N1CCN(CCCCNc2c3ccccc3nc3ccccc23)CC1`: 33%, 41% and 22.3%.
With `CC(C)c1ccc(S(=O)(=O)N(c2ccc3c(c2)OCO3)C2CCN(Cc3ccccc3)C2)cc1` (stereo not drawn), the inhibition in test [1] was -0.01%; in test [2] it was -0.17%; in test [3], 0.98%.
The like results for `CNC(=O)CSc1nnc(-c2ccc(C)cc2)c(-c2ccc(C)cc2)n1` were, in that order, 2.46%, 2.74% and 1.88%.
The matching figures for `COc1ccc(-c2nc3cc4ccccc4nc3[nH]2)c(OCC(O)CNC(C)C)c1` (stereo not drawn): -1.53%, 1.33% and 1.21%.
In the case of `CN(C(=O)c1cc2c(-c3cncnc3)cccc2[nH]1)c1ccccc1`, the inhibition in test [1] was 2.07%; in test [2] it was -0.81%; in test [3] it was -0.72%.
The matching figures for `Cc1ccc(O)cc1Nc1ccnc2cc(-c3ccccc3)ccc12`: 7.87%, 8.41% and 7.72%.
With `CC(C)CCN1CCCN(Cc2cccc(C(=O)Nc3ccc(C(C)(C)C)cc3)c2)CC1`, the inhibition in test [1] was 3.18%; in test [2], 0.18%; in test [3], 2.78%.
As to `CCc1cn2c3c(cc(C(=O)N[C@@H](Cc4ccccc4)[C@H](O)CNCc4ccc(C)cc4)cc13)N(C)S(=O)(=O)CC2`, the inhibition was -0.24% in test [1], 1.57% in test [2] and 0.38% in test [3].
Regarding `Cc1nc(Cl)c2c(-c3ccccc3)csc2n1`, the figures for the inhibition in test [1], in test [2] and in test [3] were 0.55%, -0.74% and -0.21%, respectively.
The matching figures for `CNc1ccc(CNCc2ccc(-c3ccc(-c4nc5cc(F)ccc5[nH]4)cc3)cc2)cc1`: 3.2%, -0.46% and -0.33%.
